# Laboratory results from PubChem BioAssay AID2314 (National Center for Advancing Translational Sciences (NCATS), 2010).
# In all, about 300,000 compounds went through this assay and about 37,000 (12%) were called active. What follows is part of a selection rich in actives, with near analogues and random picks from the rest. Values without a mark were called inactive. No stated cut-off is given here; in the data, active means max response mostly above about 13% (no sharp cut-off); inactive means mostly below about 14%.
# Test: Cycloheximide Counterscreen for Small Molecule Inhibitors of Shiga Toxin; further: read at 38.3 µM for the half of the compounds with a filed dose; 0% is about no effect
# Settings: cell reporter, cycloheximide protein synthesis inhibition counterscreen; active compounds read high
row,Structure (SMILES),max response
1,Cc1cc(NC(=O)Nc2ccccc2)n(-c2ccccc2)n1,18.1% (active)
2,COc1cccc(NC(=O)C(=O)c2cn(CC(=O)N3CCOCC3)c3ccccc23)c1,37.8% (active)
3,Cc1ccc(CCCOC(=O)C[N+]2(C)CCCC2)cc1,-2.71%
4,O=C(N/N=C/c1ccc([N+](=O)[O-])cc1)C(=O)N1CCCC1,-0.79%
5,COc1ccccc1N1CCN(C(=O)c2c(-c3c(Cl)cccc3Cl)noc2C)CC1,-1.33%
6,CCC(C)NCCOCCOc1ccc(Br)cc1C (centres undefined),-2.66%
7,CCCc1c(C(=O)Nc2ccc(F)cc2)cnn1-c1ccccc1,33.4% (active)
8,CCc1cc(=O)oc2cc(C)cc(OCC(=O)N3CCC[C@@H]3C(=O)O)c12,-2.38%
9,COC(=O)c1c(NC(=O)c2cccs2)sc2c1CCCC2,9.75%
10,COCCN1CCn2c(nc3cc(NS(C)(=O)=O)ccc32)C1,-4.53%
11,O=C(NC1CCCC1)C1CC(=O)N(c2ccc(F)cc2)C1 (centres undefined),-4.78%
12,CSCCC(Nc1nc2ccccc2s1)C(=O)O (centres undefined),-2.31%
13,CC(O)c1ccc(OCCN(C)c2ccccn2)cc1 (centres undefined),55.9% (active)
14,O=Cc1cn(-c2ccccc2)nc1-c1ccccn1,3.16%
15,Cn1c(SCC(=O)N2CCOCC2)nnc1-c1ccc(NC(=O)c2ccccc2F)cc1,-4.11%
16,CC(C)(CNC(=O)c1ccc(Cl)c(S(=O)(=O)N2CCc3ccccc3C2)c1)N1CCOCC1,-3.28%
17,O=C(NCCc1ccc(F)cc1)c1n[nH]c2ccccc12,43.7% (active)
18,CCOc1cc(N2CCOCC2)c(OCC)cc1NC(=O)c1ccc(C)s1,-4.86%
19,CCC1(CC)NC(=O)N(Cc2nc3ccccc3s2)C1=O,19.8% (active)
20,CCOC(=O)c1c(C)[nH]c(C(=O)NCCN2CCOCC2)c1C,-3.76%
21,CCOC(=O)c1ccc(CS(=O)c2ccc(Cl)cc2)o1 (centres undefined),25.3% (active)
22,CN1CCN(c2ccc(NC(=O)c3ccc4c(c3)[nH]c(=O)n4Cc3ccc(F)cc3)cc2)CC1,-2.44%
23,O=C(Nc1cccc(NC(=O)c2ccccc2[N+](=O)[O-])c1)c1ccccc1Cl,-2.59%
24,CCN1CCC(=NNC(=O)c2ccc(C)c([N+](=O)[O-])c2)CC1,-3.08%

row,Structure (SMILES),max response
1,CCc1nc(N2CCN(c3nc(C)cc(C)n3)CC2)c2oc3ccccc3c2n1,2.99%
2,Cc1cc(C)c2c3c(sc2n1)C(c1ccccc1)C(C#N)=C(N)O3 (centres undefined),-1.32%
3,COc1cc(OC)cc(C(=O)NC2CCN(C(=O)N3c4ccccc4Sc4ccccc43)CC2)c1,9.65%
4,O=C(CN(C(=O)c1nsc(Cl)c1Cl)c1cccc(F)c1)NC1CCCC1,-1.97%
5,CN1CCN(C(=O)c2cnn(-c3ccccc3)c2NC(=O)c2ccc([N+](=O)[O-])cc2)CC1,-1.78%
6,O=C(c1cc(-c2ccccc2O)on1)N1CCCC1,35% (active)
7,COc1cccc(C(=O)NCCSc2ccc(Br)cc2)c1,3.16%
8,COc1ccc(CCN2C(=O)CC(N3CCC(C(N)=O)CC3)C2=O)cc1OC (centres undefined),3.18%
9,Cc1sc2nc(CSCC(=O)Nc3c(Cl)cccc3Cl)[nH]c(=O)c2c1C,13.5%
10,Cc1cc([N+](=O)[O-])c(-c2ccc(/C=N/n3cnnc3)o2)cc1Cl,15.8%
11,Cc1cc(=O)n2[nH]c(-c3sccc3-n3c(C)ccc3C)cc2n1,5.31%
12,Cc1ccc(-c2noc(CN3CCN(Cc4ccccc4)CC3)n2)cc1,9.63%
13,COc1cc(/C=C(/NC(=O)c2ccccc2)C(=O)Nc2cccc(O)c2)c([N+](=O)[O-])cc1OC,-3.43%
14,CN(CCO)c1ccc(/C=N/Nc2nncc3ccccc23)cc1,26.2% (active)
15,COc1cccc(CNC(=O)C2CCCN(S(=O)(=O)N3CC(C)CC(C)C3)C2)c1 (centres undefined),3.03%
16,Cn1c(=O)c2c(nc(N3CCCCCC3)n2CC(=O)c2ccc(Br)cc2)n(C)c1=O,4.19%
17,O=c1c(-c2ccccc2)coc2c(CN3CCOCC3)c(O)ccc12,5.61%
18,Cc1ccc(/C=N/NC(=S)NC2CCCCC2)o1,24.4% (active)
19,COC(=O)c1nc(NC(=O)c2ccc(F)cc2)n[nH]1,-1.65%
20,Cc1nonc1C(=O)N/N=C/c1ccc(O)cc1,37.3% (active)
21,COc1ccc(Br)cc1CN(C)CC(=O)Nc1cc(Cl)cc(Cl)c1,-1.13%
22,CCOC(=O)Cn1c(=O)n(Cc2ccc(OC)cc2)c(=O)c2cccnc21,-5.57%
23,O=c1[nH]nc(SCCS(=O)(=O)c2ccc(F)cc2)n1-c1ccccc1C(F)(F)F,-1.24%
24,OCCC1CN(Cc2cnc(-c3ccccc3)s2)CCN1CCc1ccccc1 (centres undefined),-2.01%

row,Structure (SMILES),max response
1,O=C(CC1NCCNC1=O)Nc1ccc(Oc2ccccc2)cc1 (centres undefined),30% (active)
2,CN(C)c1ccc(C(=S)N2CCN(C(=S)Nc3ccc(Cl)cc3)CC2)cc1,-2.08%
3,O=C(CC12CC3CC(CC(C3)C1)C2)Nc1ccc2c(c1)COC2=O,-2.75%
4,COc1ccc(CNC(=O)COC(=O)/C=C/c2ccc(S(=O)(=O)N3CCOCC3)cc2)cc1,9.31%
5,COc1ccc2[nH]c3nc(SCC(=O)NC4CC4)nnc3c2c1,-1.61%
6,Cc1ccnc(Nc2nc3ccccc3s2)n1,55.1% (active)
7,Cc1cc2ncn(CCCCOc3ccccc3)c2cc1C,-2.02%
8,O=C(Nc1ccccc1N1CCCC1)c1ccc2ccccc2c1,18.5%
9,CC(=O)N1CC(=O)N(CC(=O)Nc2ccc(Br)cc2)C1=S,-5.45%
10,C[C@@]12C(=O)N(c3cccc(Br)c3)C(=O)N1[C@H](c1ccc(Cl)cc1)[C@@H]1C(=O)N(C3CCCCC3)C(=O)[C@@H]12,-2.82%
11,Cc1nc(NC(=O)C23CCC(C)(C(=O)O2)C3(C)C)sc1C (centres undefined),-1.47%
12,CN(CC1CCCN(CCc2cccc(C(F)(F)F)c2)C1)C(=O)c1ccc2nc[nH]c2c1 (centres undefined),7.92%
13,CONc1nc2nonc2nc1NOC,-2.64%
14,CC(C)(C)c1ccc(C(=O)N2CCC(C(=O)N3CCCCC3)CC2)cc1,-2.39%
15,CN(C(=O)Nc1ccc(Cl)cc1)n1cnc2ccccc2c1=O,3.38%
16,Fc1ccc(CNCc2ccc(Br)cc2)cc1,2.17%
17,COc1cccc(NC(=S)NCc2ccco2)c1,18.2% (active)
18,CCOc1ccccc1NC(=O)COc1ccc(S(=O)(=O)N2CCCC2)cc1,-2.13%
19,CC(C)(C)[Si](OCC[C@@H]1C[C@@]1(C)[C@@H](NP(=O)(c1ccccc1)c1ccccc1)c1ccccc1)(c1ccccc1)c1ccccc1,-2.22%
20,CN(Cc1ccccc1)C(=O)c1cccc(C(=O)N(C)Cc2ccccc2)c1,-3.47%
21,Cc1cc(NC(=O)CCN2CCN(Cc3ccccc3)CC2)ccc1Br,-0.903%
22,COc1cccc(-c2coc3cc4oc(=O)c(CC(=O)O)c(C)c4cc23)c1,7.42%
23,Cc1ccc(NS(=O)(=O)c2c(C)[nH]c(=O)[nH]c2=O)cc1C,-1.76%
24,C=CCn1c(CSc2nc3ccccc3s2)nnc1SCC(=O)NCc1ccco1,0.347%

row,Structure (SMILES),max response
1,CCN(CC)CCNc1nc(-c2ccc(OC(F)F)cc2)c(C)s1,-2.43%
2,Cc1cnc(CN(C)C(=O)CC2C(=O)NCCN2Cc2cccc(F)c2F)[nH]1 (centres undefined),3.11%
3,CSc1ccccc1NC(=O)c1ccc2c(c1)CCN2S(C)(=O)=O,43.6% (active)
4,CCN(CC)/[N+]([O-])=N/Oc1cc(O/[N+]([O-])=N/N2CCCC2CO)c([N+](=O)[O-])cc1[N+](=O)[O-] (centres undefined),-2.07%
5,O=C(CO/N=C/c1ccccc1O)NNC(=O)c1ccccc1Cl,-2.64%
6,COc1ccc(CNc2ccc3c(c2)CCC3)cc1OC,28.7% (active)
7,COCc1ccc(C(=O)NC2CC(C)(C)Cc3c2cnn3-c2ccc(C)cc2)o1 (centres undefined),4.44%
8,COc1cccc(NC(=O)CN(C)C(=O)/C=C/c2cc(OC)ccc2OC)c1,-0.59%
9,Cc1ccc2[nH]c(=O)c(CN(CC3COCCO3)C(=O)Nc3ccccc3C)cc2c1 (centres undefined),-2.55%
10,CC(C)=NN1C(=O)c2ccccc2NC1(C)C,37.9% (active)
11,COc1ccc(CSc2nnnn2-c2ccc(C(=O)O)cc2)cc1,-3%
12,Cc1ccc(C)c(N2CCN(C(=O)CCCn3c(=O)c4cccn4c4cccnc43)CC2)c1,-1.51%
13,Cc1ccc(S(=O)(=O)/N=C(/Nc2ccc3[nH]c(=O)[nH]c3c2)c2ccccc2)cc1,-2.26%
14,COc1ccc(Nc2oc(-c3ccccc3Cl)nc2C#N)cc1,9%
15,O=C(COc1ccc(Cl)cc1)NC(=S)Nc1ccccc1N1CCOCC1,1.2%
16,CNC(=O)CN1C(=O)NC(c2ccccc2)(c2ccccc2)C1=O,-2.25%
17,CCSc1nnc(NC(=O)Cc2ccccc2OC)s1,7.43%
18,C/C(=N\NC(=O)c1ccc(NS(=O)(=O)c2cccs2)cc1)c1ccc2ccccc2c1,7.4%
19,Cc1[nH]c2ccccc2c1/C=C(/C#N)C(=O)NC(C)C,16.8% (active)
20,O=c1cc(CCl)nc2scc(-c3ccccc3)n12,3.02%
21,CCOC(=O)N/N=C/c1cn(Cc2ccccc2Cl)c2ccccc12,4.93%
22,CN1CCN(NC(=O)c2ccc(S(=O)(=O)N3CCCCCC3)cc2)CC1,-2.75%
